Several values for one entry are separate records, joined by “and”; a condition that tells them apart may be missing. Equal entries are not always repeated. Screen size: about 5,500 compounds; about 2,000 (36%) were called active. About 18% were inconclusive and are not listed. Cut-off read from the data, not from the text of the source: active = normalized growth mostly below about 0.91 (no sharp cut-off); inconclusive = no clear call, values can overlap the other calls; inactive = mostly above about 0.92. The list shows a part of the results.
Test: chemical genetic growth profiling, strain panel (AID 1159580);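 note: tested at 20 µM; growth read once vehicle control cultures reached saturation at 30 °C; 1 = growth at the plate median or of vehicle wells; lower values mean less growth of the strain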
Conditions: S. cerevisiae deletion strains, growth OD

Measured: normalized growth

NCc1ccc(S(N)(=O)=O)cc1
inactive: locus YAL021C, strain ccr4, hits give low values 1.01 | locus YAL026C, strain drs2, hits give low values 0.992 | locus YAL030W, strain snc1, hits give low values 1.01 | locus YBL061C, strain skt5, hits give low values 1.01 | locus YBR009C, strain hhf1, hits give low values 0.972 | locus YBR021W, strain FUR4, hits give low values 1.01 | locus YBR023C, strain chs3, hits give low values 1.02 | locus YBR171W, strain sec66, hits give low values 1 | locus YBR229C, strain ROT2, hits give low values 0.986 | locus YBR231C, strain swc5, hits give low values 1.02 | locus YBR279W, strain paf1, hits give low values 1 | locus YCL011C, strain gbp2, hits give low values 1.01 | locus YCL016C, strain dcc1, hits give low values 1.03 | locus YCL029C, strain bik1, hits give low values 0.993 | locus YCL061C, strain MRC1, hits give low values 1.02 | locus YCL069W, strain vba3, hits give low values 0.994 | locus YCR088W, strain abp1, hits give low values 1.01 | locus YDL005C, strain med2, hits give low values 1.02 | locus YDL035C, strain GPR1, hits give low values 1.01 | locus YDL040C, strain nat1, hits give low values 1 | locus YDL074C, strain BRE1, hits give low values 1.01 | locus YDL101C, strain DUN1, hits give low values 0.987 | locus YDL134C, strain PPH21, hits give low values 0.994 | locus YDL185W, strain tfp1, hits give low values 0.977 | locus YDL192W, strain arf1, hits give low values 0.979 | locus YDR001C, strain nth1, hits give low values 0.998 | locus YDR069C, strain doa4, hits give low values 1.01 | locus YDR101C, strain arx1, hits give low values 1.02 | locus YDR137W, strain rgp1, hits give low values 1.03 | locus YDR150W, strain NUM1, hits give low values 1.01 | locus YDR159W, strain sac3, hits give low values 0.983 | locus YDR162C, strain NBP2, hits give low values 1.01 | locus YDR195W, strain ref2 0.989 | locus YDR297W, strain sur2, hits give low values 1.01 | locus YDR318W, strain mcm21, hits give low values 0.99 | locus YDR334W, strain swr1, hits give low values 1 | locus YDR335W, strain msn5, hits give low values 1.01 | locus YDR388W, hits give low values 0.993 | locus YDR392W, strain spt3, hits give low values 0.969 | locus YDR502C, strain sam2, hits give low values 0.99 | locus YEL003W, strain gim4, hits give low values 0.982 | locus YEL037C, strain rad23, hits give low values 0.992 | locus YEL061C, strain CIN8 (second series), hits give low values 1 | locus YEL061C, strain CIN8, hits give low values 1.01 | locus YER015W, strain faa2, hits give low values 0.99 | locus YER016W, strain bim1, hits give low values 1.02 | locus YER110C, hits give low values 0.983 | locus YER111C, strain swi4, hits give low values 0.998 | locus YER155C, strain BEM2 (second series), hits give low values 1.01 | locus YER155C, strain BEM2, hits give low values 0.984 | locus YER167W, strain BCK2, hits give low values 1.02 | locus YFR010W, strain ubp6, hits give low values 0.995 | locus YGL078C, strain dbp3, hits give low values 0.98 | locus YGL086W, strain mad1, hits give low values 0.995 | locus YGL167C, strain pmr1, hits give low values 0.997 | locus YGL173C, strain kem1, hits give low values 1.02 | locus YGL227W, strain vid30, hits give low values 1.01 | locus YGL240W, strain doc1, hits give low values 1.04 | locus YGL248W, strain PDE1, hits give low values 0.984 | locus YGL253W, strain hxk2, hits give low values 1.01 | locus YGR135W, strain pre9, hits give low values 0.961 | locus YGR252W, strain gcn5, hits give low values 0.928 | locus YHR013C, strain ard1, hits give low values 1.04 | locus YHR027C, strain rpn1, hits give low values 1.02 | locus YHR030C, strain SLT2, hits give low values 1.01 | locus YHR079C, strain IRE1 (second series), hits give low values 0.991 | locus YHR079C, strain IRE1, hits give low values 1.04 | locus YHR094C, strain hxt1, hits give low values 0.996 | locus YHR129C, strain ARP1, hits give low values 0.986 | locus YHR142W, strain chs7, hits give low values 1.01 | locus YHR200W, strain rpn10, hits give low values 0.984 | locus YIL066C, strain RNR3, hits give low values 0.989 | locus YIL073C, strain SPO22, hits give low values 1.01 | locus YIL125W, strain kgd1, hits give low values 0.983 | locus YIR030C, strain dcg1, hits give low values 0.991 | locus YJL092W, strain hpr5, hits give low values 1.01 | locus YJL095W, strain BCK1 (second series), hits give low values 1.01 | locus YJL095W, strain BCK1, hits give low values 0.988 and 1.01 | locus YJL115W, strain asf1, hits give low values 1 | locus YJL129C, strain trk1, hits give low values 1.05 | locus YJL134W, strain LCB3, hits give low values 1 | locus YJL154C, strain vps35, hits give low values 1 | locus YJL164C, strain tpk1, hits give low values 0.98 | locus YJL166W, strain qcr8, hits give low values 1.04 | locus YJL168C, strain set2, hits give low values 0.991 | locus YJL187C, strain SWE1 (second series), hits give low values 0.981 | locus YJL187C, strain SWE1, hits give low values 1.01 | locus YJR043C, strain POL32, hits give low values 1.01 | locus YJR066W, strain TOR1, hits give low values 0.957 | locus YJR075W, strain HOC1, hits give low values 0.995

— PubChem BioAssay AID1159580 (chemical genetic matrix, 2015)
